Hits are enriched below; roughly 3.5% of the tested compounds scored in any of these assays.
TEAD-YAP inh: TEAD-YAP interaction inhibition. HEK-TIYL cells, TEAD-Gal4/YAP UAS-luciferase luminescence. inhibition, % at 9.12 µM. actives 1.4% (n = 640,000); in the data active = inhibition above about 32%;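 note: 0% = median of test compound wells and 100% = reference inhibitor wells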
MITF primary: blocks human microphthalmia-associated transcription factor. AlphaScreen MITF homodimerization, bead proximity signal. actives 0.91% (n = 650,000). inhibition, % at 2.6 µM; in the data active = inhibition above about 50%;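 note: 0% = vehicle wells with protein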
FBW7 activator: activators of human E3 ligase FBW7; normalized activity (activation), % at 26.1 µM; AlphaScreen FBW7–phospho-cyclin E peptide binding, activator screen; AID 1259310; actives 0.13% (n = 650,000); Q969H0; in the data active = normalized activity above about 1.9%;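 note: purified mutant Fbw7 with reduced substrate affinity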
GPR151 activ: human GPR151 activation; PathHunter beta-arrestin GPR151 cells, luminescence; activation, % at 11.2 µM; actives 1% (n = 650,000); AID 1508602; in the data active = activation above about 4.9%;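 note: 0% = median of compound wells and 100% = cells with positive control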
* hit, by the source's call.

SMILES	TEAD-YAP inh	MITF primary	FBW7 activator	GPR151 activ
OCCN(Cc1ccccc1)Cc1ccccc1Cl	-1	14	0	0
N=C1C(c2nc3ccccc3[nH]2)=C(O)CN1c1ccc(C(=O)O)cc1	3	-5	0	1
C/C(=N\NC(=O)c1cc2c(s1)CCCC2)c1ccccc1O	-14	-11	0	0
CCN1C(=O)c2ccccc2S(=O)(=O)c2ccc(C(=O)N3CCC(C)CC3)cc21	-5	1	0	0
CC(=O)Nc1ccc(Nc2cc(C)nc(Nc3cnccn3)n2)cc1	-24	5	0	1
Nc1cccc2c1C(=O)c1c(oc3c1ccc1ccccc13)C2=O	78*	-3	0	-2
Cc1ccc(F)cc1Nc1ncnc(N)c1[N+](=O)[O-]	-1	17	2.1*	-1
Cn1ncc2c1/C(=C/c1ccc(Cl)cc1)CC2	55*	8	0	-10
O=C1NC(c2cccc(Br)c2)Nc2ccccc21 (configuration not stated)	49*	-10	0	1
CC(=O)Nc1ccc(C)c(N2C(=O)c3ccccc3C2=O)c1	6	-24	0	0
CC(=O)Nc1nnc(SCc2cc(=O)c(OC(=O)c3ccc(F)cc3)co2)s1	-8	5	-1	4
CN1C(/C=C/c2ccccc2Cl)=Nc2cccc3cccc1c23	-47	53*	0	0
CC1=CC(=O)OC1Cc1ccncc1 (configuration not stated)	41*	-8	0	0
Oc1c(CN2CCCCC2)cc(COCc2ccccc2)c2cccnc12	74*	98*	-1	0
COCC(=O)NC1CCN(C(=S)Nc2ccccc2Cl)CC1	-19	0	0	0
CSc1ccc(NC(=O)NCCN2CCN(c3cccc(Cl)c3)CC2)cc1	3	-13	4.4*	0
OCC1CCCN1c1nc(NCCc2ccc(O)cc2)c2ncn(-c3ccsc3)c2n1 (configuration not stated)	19	6	0	-2
COc1cc2oc(=O)c(CC(=O)NCc3ccccc3)c(C)c2cc1OC	49*	20	0	-1
Cc1nc(N)n2c(SCc3ccccn3)nnc2c1Cc1ccccc1	3	8	0	0
CSc1ncc(Cl)c(C(=O)N2CCN(C)CC2)n1	4	-13	0	0
CCOC(=O)N1CCN(C(=O)Cn2cnc3ccccc32)CC1	7	0	0	1
O=C1c2ccccc2C(=O)C1(Nc1ccc(OCc2ccccc2Cl)cc1)c1ccccc1	32*	14	0	0
CC(C)(C)c1ccccc1NC(=O)CCl	5	5	0	-1
COc1ccc(S(=O)(=O)N2CC(C(=O)O)Oc3ccccc32)cc1 (configuration not stated)	1	-10	0	4
CCCCc1cc(=O)oc2c(C)c(OC(C)C(=O)O)ccc12 (configuration not stated)	-11	-2	0	-2
SMILES	TEAD-YAP inh	MITF primary	FBW7 activator	GPR151 activ
CC(C)C(=O)/C(=C/c1ccc(Cl)cc1Cl)n1cncn1	73*	8	0	1
O=C1CCCN1CCCNc1nc(NCCCN2CCCC2=O)c2ncn(-c3ccsc3)c2n1	39*	-1	0	1
CCCCN(C1=NC2CS(=O)(=O)CC2S1)c1ccc(OC)cc1 (configuration not stated)	-3	8	0	3
O=C(CSc1nc2ccccc2c(=O)n1CCc1ccccc1)Nc1cccc(C(F)(F)F)c1	3	-11	0	0
COc1ccc(C2=CC(c3cccc(C)c3)n3ncnc3N2)cc1 (configuration not stated)	46*	1	0	0
O=C(Nc1ccc2cnccc2c1)c1ccc(OCC(O)c2ccc(Br)cc2)cc1 (configuration not stated)	-5	49	0	1
Cc1ccc(C)n1-c1ccc(C(=O)O)c(Cl)c1	-7	81*	-1	2
Cn1cnc([N+](=O)[O-])c1Sc1nc2ccccc2[nH]1	56*	1	0	-1
c1ccc(N2CCN(c3nc(Nc4ccc(N5CCOCC5)cc4)c4ncn(-c5ccsc5)c4n3)CC2)nc1	38*	20	0	0

Compound activity (PubChem BioAssay)
